Inconclusive results are not listed. Unless noted, calls follow the shape of the full dose curve.
Experiments:
[1] = Cell Viability - BJ (AID 421); settings: BJ fibroblast viability, qHTS;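 also: potency is read from the fitted curve at half-maximal effect; cells exposed to compound for 40 hours at 37 °C before readout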
Procedure, shortened: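 Quantitative HTS: ATP depletion in BJ cells after 40 hr compound exposure in complete culture medium, detected with CellTiter-Glo; AC50 from standard Hill fits.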

[2] = Cell Viability - Jurkat (AID 426;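 active = dose-dependent loss of cell ATP signal giving a full or clear fitted curve, ranked by lower potency value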;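 also: potency is read from the fitted curve at half-maximal effect; cells exposed to compound for 40 hours at 37 °C before ATP read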); settings: qHTS
Procedure, shortened: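 Cytotoxicity taken as drop in cellular ATP (CellTiter-Glo luminescence, 20 min room temperature) after 40 hr, 37C treatment of 5000 Jurkat Clone E6-1 cells per well; concentration-response fitted with Hill equation for AC50.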

[3] = Cell Viability - Hek293 (AID 427;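 active = compounds whose dose-response curve shows a full or clear partial loss of cell viability, called from curve shape rather than a numeric limit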;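 also: potency is read from the fitted curve at half-maximal effect; cells exposed to compound for 40 hours at 37 °C before reading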); settings: qHTS
Procedure, shortened: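 AC50 values derive from Hill-modelled concentration-response of ATP-based luminescence, normalized between DMSO-only and 100 uM tamoxifen controls. Cells were exposed in complete culture medium for 40 hr at 37 °C before detection.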

[4] = Cell Viability - HepG2 (AID 433); settings: qHTS;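 also: potency is read from the fitted curve at half-maximal effect; cells exposed to compound for 40 hours; potency for ATP loss meaning cytotoxicity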
Procedure, shortened: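 In this qHTS format, a 40 h, 37 °C compound incubation of HepG2 cells in complete medium precedes a 20 min CellTiter-Glo step at room temperature. Tamoxifen and doxorubicin serve as positive controls; Hill-equation fits yield AC50.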

[5] = Cell Viability - MRC5 (AID 434); settings: MRC5 lung fibroblast viability, qHTS;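 also: potency is read from the fitted curve at half-maximal effect; cells exposed to compound for 40 hours at 37 °C; potency reflects cytotoxicity seen as loss of intracellular ATP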
Procedure, shortened: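 ATP luminescence read-out (CellTiter-Glo, 20 min RT) after 40 hr, 37 °C compound exposure of 1500 MRC5 cells/well. Data normalized to DMSO (basal) and 100 uM tamoxifen (100% inhibition); AC50 from standard Hill equation.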

[6] = Cell Viability - SK-N-SH (AID 435); settings: SK-N-SH neuroblastoma cell viability qHTS;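 also: potency is read from the fitted curve at half-maximal effect; compound exposure lasted 40 h at 37 °C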
Procedure, shortened: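 Human neuroblastoma line, 40 h exposure at 37 °C, ATP quantified via luciferase luminescence; DMSO and 100 uM tamoxifen define 0 and 100% inhibition for AC50 fitting.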

[7] = NFAT Signaling Pathway (AID 444; active = well fitted curve in either direction with a large enough effect, not every such curve was filed as active;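 also: carbachol stimulus at about its EC50 of 1 µM final; % is scaled to controls: 0 for no effect and ±100 for the full control effect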); settings: Jurkat NFAT-bla M1, carbachol, beta-lactamase ratio, 5 h; at 17.2 µM (top of the series) unless noted
Procedure, shortened: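 Jurkat cells with NFAT-driven β-lactamase reporter and co-expressed M1 receptor, stimulated with carbachol (final 1 uM, ~EC50), compound titration, 5 h at 37 °C. CCF4 loaded 1 h at RT; 460/530 nm ratio gave %activity and AC50.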

C/C=C/C=C/C(=O)O
inactive: Potency [1] > 92 µM | Potency [2] > 92 µM | Potency [3] > 92 µM | Potency [4] > 92 µM | Potency [5] > 92 µM | Potency [6] > 92 µM

CC1=CC(=O)NS(=O)(=O)O1
inactive: Potency [1] > 92 µM | Potency [2] > 92 µM | Potency [3] > 92 µM | Potency [4] > 92 µM | Potency [5] > 92 µM | Potency [6] > 92 µM

NCCN
inactive: Potency [1] > 92 µM | Potency [2] > 92 µM | Potency [3] > 92 µM | Potency [4] > 92 µM | Potency [5] > 92 µM | Potency [6] > 92 µM

CCCCC
inactive: Potency [1] > 92 µM | Potency [2] > 92 µM | Potency [3] > 92 µM | Potency [4] > 92 µM | Potency [5] > 92 µM | Potency [6] > 92 µM

c1ccc2ccccc2c1
inactive: Potency [1] > 92 µM | Potency [2] > 92 µM | Potency [3] > 92 µM | Potency [4] > 92 µM | Potency [5] > 92 µM | Potency [6] > 92 µM

Nc1ccc(N=Nc2ccccc2)c(N)n1
inactive: Potency [1] > 92 µM | Potency [3] > 92 µM | Potency [4] > 92 µM | Potency [5] > 92 µM | Potency [6] > 92 µM | activity change, negative = inhibition [7] -10%

CCOC(C)OCC
inactive: Potency [1] > 92 µM | Potency [2] > 92 µM | Potency [3] > 92 µM | Potency [4] > 92 µM | Potency [5] > 92 µM | Potency [6] > 92 µM

NC(N)=O
inactive: Potency [1] > 92 µM | Potency [2] > 92 µM | Potency [3] > 92 µM | Potency [4] > 92 µM | Potency [5] > 92 µM | Potency [6] > 92 µM
